Assay outcomes from PubChem BioAssay.
CBX7 inh – CBX7 chromodomain binding inhibitors, primary screen, biochemical, AlphaScreen; normalised signal (fraction of DMSO) (concentration not given with the values); Chromobox protein homolog 7 (Homo sapiens), O95931; AlphaScreen His6-CBX7 / biotin-H3K27me3 peptide binding; stronger effect = lower value; 1.1% of 66,000 active; in the data active = normalised signal below about 0.5
Target sequence (O95931 whole entry, looked up): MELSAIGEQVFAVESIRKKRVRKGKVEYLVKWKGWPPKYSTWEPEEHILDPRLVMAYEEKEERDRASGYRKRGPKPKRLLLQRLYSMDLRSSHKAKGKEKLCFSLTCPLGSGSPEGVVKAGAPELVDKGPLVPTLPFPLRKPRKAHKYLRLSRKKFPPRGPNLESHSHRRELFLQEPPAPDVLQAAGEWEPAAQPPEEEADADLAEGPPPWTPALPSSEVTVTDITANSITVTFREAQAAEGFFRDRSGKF
* = called active by the depositor; ! = repeats disagree. Only a selection was taken, and hits are over-represented in it overall.

How did Cc1cccc(C(=O)N2CCc3c([nH]c4ccccc34)C2c2ccccc2)c1 (stereo unspecified) do in these assays?
CBX7 inh: 0.78

Results for Nc1n[nH]c(CC(=O)N(Cc2ccccc2)C2(C(=O)Nc3ccccc3)CCCCC2)n1 ?
CBX7 inh: 0.7

How did Cn1c(C(=O)N2CCCC(C(=O)NCc3ccc(F)cc3)C2)cc2sccc21 (stereo unspecified) do in these assays?
CBX7 inh: 0.89

Results for O=C(Nc1nnc(-c2ccc(Cl)cc2Cl)s1)c1ccc(S(=O)(=O)N2CCCC2)cc1 ?
CBX7 inh: 1

How did Cc1cc(OCC(O)CN2CCC(C)CC2)ccc1Cl (stereo unspecified) do in these assays?
CBX7 inh: 1.1

What do the screens show for `Cc1cc(C)n2c(Nc3ccccc3C)c(-c3ccccn3)nc2n1`?
CBX7 inh: 1.1

How did Cc1ccc(CNc2ccc3c(c2)ncn3C(C)(C)C)cc1 do in these assays?
CBX7 inh: 0.41*

How did CC(C(=O)NCc1ccccn1)N1C(=O)COc2ccc(Cl)cc21 (stereo unspecified) do in these assays?
CBX7 inh: 0.82

What do the screens show for `COc1ccccc1Nc1nc(-c2c(C)nc3sccn23)cs1`?
CBX7 inh: 0.32*

Results for CCn1cnc2cc(NCc3ccc(Cl)cc3)ccc21 ?
CBX7 inh: 0.89

How did COc1ccc(NC(=O)CN(c2ccc(C(C)C)cc2)S(=O)(=O)c2c(C)n[nH]c2C)cc1 do in these assays?
CBX7 inh: 1

Results for COc1cc(-c2nc(-c3ccccc3)c(-c3cccs3)[nH]2)cc(OC)c1O ?
CBX7 inh: 0.48*

How did CCCN(CCC)CC(O)CN(c1ccccc1OC)S(=O)(=O)c1ccc(C)cc1 (stereo unspecified) do in these assays?
CBX7 inh: 1.3

How did COc1cc(OC)cc(-c2nnc(NC(=O)c3ccc(S(=O)(=O)N4CC(C)OC(C)C4)cc3)o2)c1 (stereo unspecified) do in these assays?
CBX7 inh: 0.91

How did Nc1c(C(=O)Nc2cccc3ccccc23)nnn1Cc1ccc(Cl)cc1 do in these assays?
CBX7 inh: 1.2

Results for COc1ccccc1C(=O)NCCc1c(C)[nH]c2ccc(OCc3ccccc3)cc12 ?
CBX7 inh: 0.44*

What do the screens show for `Cc1oc(-c2ccccc2Cl)nc1CS(=O)(=O)CC(=O)NCCCOC(C)C`?
CBX7 inh: 1

Results for Cc1ccc(-n2c3c(cc(C(=O)NC(C)(C)C)c2=O)C(=O)CCC3)cc1 ?
CBX7 inh: 1.1

Results for Cc1ccc(NC(=O)Cn2cnc3sc(C(=O)NCCC4=CCCCC4)c(C)c3c2=O)cc1Cl ?
CBX7 inh: 0.85

Results for Cc1cc(C)cc(C(=O)NCCc2cc3c(C)ccc(C)c3[nH]c2=O)c1 ?
CBX7 inh: 1.1

What do the screens show for `O=C(NCCCn1ccnc1)c1cc(-c2ccco2)on1`?
CBX7 inh: 0.42*

How did Cc1cccc(Nc2nc(-c3ccncc3)cs2)c1 do in these assays?
CBX7 inh: 0.72

How did Cc1ccc(Cn2nc(C)c3cc(C)ccc32)cc1 do in these assays?
CBX7 inh: 1

Results for CCCCN(C)S(=O)(=O)c1ccc(C(=O)Nc2nnc(-c3ccccc3Cl)o2)cc1 ?
CBX7 inh: 0.91

What do the screens show for `O=C(O)c1ccc(Nc2nc(-c3ccncc3)cs2)cc1`?
CBX7 inh: 0.91

How did CC(CC(=O)NC(C)CCc1ccccc1)CC1=NS(=O)(=O)c2ccccc2N1 (stereo unspecified) do in these assays?
CBX7 inh: 0.95

How did COc1ccccc1-n1c(C)nc2cc(C(=O)NCCc3ccccc3)ccc21 do in these assays?
CBX7 inh: 0.96

Results for O=C(CCCn1c(=O)c2sccc2n(Cc2cccc(F)c2)c1=O)NCc1ccc2c(c1)OCO2 ?
CBX7 inh: 1

What do the screens show for `Cc1ccccc1CN1C(=O)C(O)(CC(=O)c2ccccc2)c2ccccc21` (stereo unspecified)?
CBX7 inh: 0.91

Results for Oc1ccc(-c2nc(-c3ccccc3)c(-c3ccc(Br)cc3)[nH]2)cc1 ?
CBX7 inh: 0.46*

Results for CC1CCc2c(C(=O)NCCCN3CCc4ccccc4C3)csc2C1 (stereo unspecified) ?
CBX7 inh: 1

What do the screens show for `Clc1ccc2nc(-c3ccc(N4CCOCC4)cc3)c(Nc3ccc4c(c3)OCCO4)n2c1`?
CBX7 inh: 1.1

Results for COCCCNC(=O)c1ccc2c(c1)N(Cc1cccc(Cl)c1)C(=O)c1ccccc1S2 ?
CBX7 inh: 1

How did CCOc1ccc(Nc2nnc(C(C)(C)C)c(=O)[nH]2)cc1 do in these assays?
CBX7 inh: 1

How did CCc1ccccc1NC(=O)c1cccc2c1C(=O)N(CCOC)C2 do in these assays?
CBX7 inh: 1

How did COc1ccccc1C(=O)Nc1c2c(nc3c1CCC3)CCCC2 do in these assays?
CBX7 inh: 0.95

Results for O=C1C2C3C=CC(O3)C2C(=O)N1c1ccc(F)cc1 (stereo unspecified) ?
CBX7 inh: 0.78

What do the screens show for `COc1ccc(Nc2c(-c3ccc(OC)cc3)nc3ncccn23)cc1`?
CBX7 inh: 0.95

How did CC(C)c1ccc(CNc2ccc3c(c2)ncn3C(C)(C)C)cc1 do in these assays?
CBX7 inh: 0.29*

What do the screens show for `CCN(CC)S(=O)(=O)c1ccc(C(=O)Nc2nnc(C)o2)cc1`?
CBX7 inh: 0.084*

What do the screens show for `CCCCOc1ccc(-c2nc3c(C(=O)OC)c[nH]n3c2NC2CCCCC2)cc1`?
CBX7 inh: 0.19*

Results for COc1ccccc1-n1cnc2cc(Nc3nnc(C)c4ccccc34)ccc21 ?
CBX7 inh: 1

How did Cc1ccn2c(NC(=O)c3ccc(F)cc3)c(-c3ccc(F)cc3)nc2c1 do in these assays?
CBX7 inh: 1.1

Results for COc1cc(OC)cc(-c2nnc(NC(=O)c3ccc(S(=O)(=O)N4CCC(C)CC4)cc3)o2)c1 ?
CBX7 inh: 0.98

How did CC(C)(C)c1ccc2c(c1)N(CC(=O)NCc1ccc3c(c1)OCO3)C(=O)CO2 do in these assays?
CBX7 inh: 1.1

How did CCc1nnc(NC(=O)c2cc(OC)c(OC)c(OC)c2)s1 do in these assays?
CBX7 inh: 0.99

How did CCOC(=O)c1cnc2ccc(OCC)cc2c1N1CCN(c2ccccc2)CC1 do in these assays?
CBX7 inh: 0.74

Results for Cc1ccccc1C(=O)Nc1ccc2oc(-c3ccncc3)nc2c1 ?
CBX7 inh: 1.1

How did COc1ccc(-c2nc(-c3ccccc3)c(-c3cccs3)[nH]2)cc1 do in these assays?
CBX7 inh: 0.82

How did CCOc1ccc(C2NCCc3c2[nH]c2ccccc32)cc1 (stereo unspecified) do in these assays?
CBX7 inh: 0.72

Results for COc1cccc(CNc2ccc3c(c2)ncn3C(C)C)c1OC ?
CBX7 inh: 0.74
